Our source for the Potency values is PubChem BioAssay (NCATS).

Each structure is given as a SMILES string. “And” between values parts separate entries of the source, which are not always exact repeats. Identical values can stand only once. Records with an inconclusive call do not appear. A call without a number means that no potency is given here. The source made the active and inactive calls. The call rests on the fitted dose curve; in most records, active means well fitted cell-killing curve with a large enough effect; inconclusive means small, poorly fitted or top-dose-only effect; inactive means flat fitted curve, though single readings scatter.
Potency means the concentration at half of the fitted maximal effect.

This assay can be described thus: qHTS of pediatric cancer cell lines to identify multiple opportunities for drug repurposing: Primary screen for U-2 OS cells (AID 1347096). Further: nearly all actives have a fitted effect of over 50% in size. The following applies: U-2 OS viability, CellTiter-Glo luminescence, 48 h; series mostly up to 46 µM. The text has this: Drug repurposing or repositioning has been offered as a strategy for drug development in oncology programs. This approach has special potential for childhood cancers and other rare or orphan diseases, where the expected return on new drug development has been a disincentive to pharmaceuticals.
In this project we exploit the poly-pharmacology of drugs to discover new indications via phenotypic screening of a panel of 19 well-characterized cell lines derived from solid tumors seen in children and adolescents. The goal is to identify approved drugs with previously unrecognized anticancer properties that has the potential to reveal new mechanisms and biological processes involved in carcinogenesis or drug resistance. We employed a titration-based paradigm (quantitative high-throughput screening or qHTS), where all compounds were tested at multiple concentrations for their effect on cell viability. Concentration-response curves (CRCs) were derived directly from the primary screen, and both potency and efficacy values were used to identify compounds with robust bioactivity profiles. We screened the NIH Chemical Genomics Center (NCGC) Pharmaceutical Collection (NPC) and Mechanism Interrogation Plate (MIPE) small molecule collections of approved and investigational compounds against these cell lines; and measured metabolically active cells after 48 hours of compound treatment as a proxy for cell viability.
Assay Submitter: Nathalia J. Martinez, National Center for Advancing Translational Sciences, National Institutes of Health, Rockville, MD, USA; email: natalia.martinez@nih.gov
[1] Shen, M et al. Quantitative high-throughput phenotypic screening of pediatric cancer cell lines identifies multiple opportunities for drug repurposing. Oncotarget 2017 Dec 19;9(4):4758-4772. PMID 29435139.
The cells were obtained from University of North Carolina (UNC), Pediatric Preclinical Testing Program (PPT), and Coriell Institute (CI).
qHTS cell viability assay:
Cells were assayed in growth media at a density of 500-1,000 cells/well. Five microliters of cells were dispensed into 1,536-well, white, solid-bottom, TC-treated plates (Greiner Bio One) using a multidrop dispenser and incubated at 37 degrees C, 5% CO2, under a humidified atmosphere for 5 hours. Twenty-three nanoliters of compounds and controls (neutral control DMSO or positive control bortezomib at final concentration of 2.3 µM) were subsequently transferred by Kalypsys pintool. For primary screens, the MIPE collection was tested at 11-point dilutions (final concentrations range from 0.78 nM to 46 µM) and the NPC collection at 8-point dilutions (final concentrations range from 0.59 nM to 46 µM). Compounds tested in follow-up screens were assayed at 11-point dilutions. Cells were incubated for 48 hours, followed by addition of 3 µL of CellTiter-Glo (Promega). After a 15 min incubation at room temperature, samples were analyzed for luminescence intensity using a ViewLux High-throughput CCD imager equipped with clear filters.
In the case of `CS(=O)(=O)CCNCc1ccc(-c2ccc3ncnc(Nc4ccc(OCc5cccc(F)c5)c(Cl)c4)c3c2)o1`, the Potency was 18.7 µM (active).

Consider `CC(C(=O)O)c1cccc(C(=O)c2ccccc2)c1` (stereo not given), for which the Potency result is “inactive”.

Turning to `CN1CCN2c3ccccc3Cc3ccccc3C2C1` (stereo not given), the Potency entry is “inactive”. Under `CCc1cccc2c3c([nH]c12)C(CC)(CC(=O)O)OCC3` (stereo not given) stands “inactive”. As for `CS(=O)(=O)Nc1ccc([N+](=O)[O-])cc1Oc1ccccc1`, the Potency result is “inactive”.

Consider `CC(=O)OCC(CCn1cnc2cnc(N)nc21)COC(C)=O`, for which the Potency entry is “inactive”.

Consider `NC(CO)C(=O)NNCc1ccc(O)c(O)c1O` (stereo not given), for which the Potency result was “inactive”.

Consider `O=C1c2c(O)ccc(O)c2C(=O)c2c(NCCNCCO)ccc(NCCNCCO)c21`, for which the Potency is 18.7 µM (active) and 10.6 µM (active). For `Cc1cnc(C(=O)NCCc2ccc(S(=O)(=O)NC(=O)NC3CCCCC3)cc2)cn1`, the Potency entry is “inactive”.

As to `O=c1c(-c2ccc(O)cc2)coc2cc(O)cc(O)c12`, the Potency result was “inactive”. With `Clc1ccccc1C(c1ccccc1)(c1ccccc1)n1ccnc1`, the Potency entry is “inactive”. Consider `CC1(CN2CCC(n3c(=O)[nH]c4ccccc43)CC2)OCc2ccccc2-n2cccc21` (stereo not given), for which the Potency result is “inactive”. Under `CN1CCN(C2=Nc3cc(Cl)ccc3Nc3ccccc32)CC1` stands “inactive”. Under `CN1CCC(=C2c3ccccc3C=Cc3ccccc32)CC1` stands “inactive”; under `CC1COc2c(N3CCN(C)CC3)c(F)cc3c(=O)c(C(=O)O)cn1c23` (stereo not given), “inactive”. As to `Cc1cc(C(C)(C)C)c(O)c(C)c1CC1=NCCN1`, the Potency result was “inactive”. Under `O=C(C1CCCCC1)N1CC(=O)N2CCc3ccccc3C2C1` (stereo not given) stands “inactive”.

Take `COc1ccc2c(c1)c(CC(=O)O)c(C)n2C(=O)c1ccc(Cl)cc1`: the Potency entry is “inactive”.

On to `COc1cc2nc(N3CCN(C(=O)C4COc5ccccc5O4)CC3)nc(N)c2cc1OC` (stereo not given), for which the Potency result was “inactive”. Consider `CN(C)C(=O)C(CCN1CCC(O)(c2ccc(Cl)cc2)CC1)(c1ccccc1)c1ccccc1`, for which the Potency entry was “inactive”.

Take `Clc1ccc(C(c2ccccc2Cl)C(Cl)Cl)cc1` (stereo not given): the Potency entry is “inactive”. Under `NCCS(=O)(=O)O` stands “inactive”; under `COc1ccc(CCN(C)CCCC(C#N)(c2ccc(OC)c(OC)c2)C(C)C)cc1OC` (stereo not given), “inactive”; under `O=C(c1ccc(OCCN2CCCCC2)cc1)c1c(-c2ccc(O)cc2)sc2cc(O)ccc12`, “inactive”. As to `O=C1N(c2ccccc2)c2ccccc2C1(Cc1ccncc1)Cc1ccncc1`, the Potency entry is “inactive”.

Regarding `CN1C(C(=O)Nc2ccccn2)=C(O)c2ccccc2S1(=O)=O`, the Potency result was “inactive”.

As for `COc1ccccc1OCCNCC(O)COc1cccc2[nH]c3ccccc3c12` (stereo not given), the Potency entry was “inactive”. For `Nc1nnc(-c2cccc(Cl)c2Cl)c(N)n1`, the Potency result is “inactive”.

As to `CC(C)(Oc1ccc(C2CC2(Cl)Cl)cc1)C(=O)O` (stereo not given), the Potency result is “inactive”. Under `Cn1ccc2cc3c(cc21)CCN3C(=O)Nc1cccnc1` stands “inactive”; under `O=c1c(O)c(-c2ccc(O)c(O)c2)oc2cc(O)cc(O)c12`, “inactive”. The entry for `CCC1(C)CC(=O)NC1=O` (stereo not given) is “inactive”. As for `OCCN1CCN(CCCN2c3ccccc3Sc3ccc(C(F)(F)F)cc32)CC1`, the Potency entry is “inactive”. Under `Cc1ccc(C(=O)Nc2ccc(S(=O)(=O)O)c3cc(S(=O)(=O)O)cc(S(=O)(=O)O)c23)cc1NC(=O)c1cccc(NC(=O)Nc2cccc(C(=O)Nc3cc(C(=O)Nc4ccc(S(=O)(=O)O)c5cc(S(=O)(=O)O)cc(S(=O)(=O)O)c45)ccc3C)c2)c1` stands “inactive”.

In the case of `O=C(c1ccc(F)cc1)C1CCN(CCn2c(=O)[nH]c3ccccc3c2=O)CC1`, the Potency entry is “inactive”. Under `C[C@H]1c2cccc(O)c2C(O)=C2C(=O)[C@]3(O)C(O)=C(C(N)=O)C(=O)[C@@H](N(C)C)[C@@H]3[C@@H](O)[C@@H]21` stands “inactive”; under `NS(=O)(=O)c1cc2c(cc1Cl)NCNS2(=O)=O`, “inactive”; under `CN(C)C(=N)N=C(N)N`, “inactive”.

In the case of `COc1ccc2[nH]cc(CCNC(C)=O)c2c1`, the Potency entry was “inactive”. Under `CN(Cc1cnc2nc(N)nc(N)c2n1)c1ccc(C(=O)N[C@@H](CCC(=O)O)C(=O)O)cc1` stands “inactive”.
